# Results: ChEMBL document CHEMBL3988442, “University of Dundee, Small-Polar-MMV Screening Library” (2021)
# Hit rate of the full screen: of about 48,000 compounds, about 13,000 (27%) showed an effect of 50% or more. This is one part of the list.
# System: Wolbachia pipientis
# Experiment: Anti-Wolbachia Cell-Based Screen
# Type: functional
# Set-up: scale not given: in the data most compounds retested in dose-response had high values
# Details: 5 µM
row,SMILES,Percent Effect [%]
1,O=C(CC(F)(F)F)NC(c1ccc(Cl)cc1)c1ncon1 (centres undefined),11.91
2,CCn1cnnc1CNC(=O)N1CCOCC1,-3.836
3,COc1ccc(C(=O)N2C[C@@H](C(=O)O)[C@H](c3ccccc3C)C2)c(O)c1,-2.704
4,CS(=O)(=O)NC[C@@H]1OC[C@H]2CN(Cc3ccccc3)CC[C@H]21.O=C(O)C(F)(F)F,107.1
5,CCCc1cc(C(=O)N2Cc3ccccc3C2)[nH]n1,5.853
6,COc1ccc(CNCc2c(C)nn(C)c2N2CCOCC2)cc1,6.012
7,O=C(c1cccnc1Oc1ccc(Cl)cc1)N1CC[C@@H](O)C1,158.3
8,Cc1ccc(C(=O)Nc2ccc(N3CCC(O)CC3)c(C#N)c2)s1,-23.53
9,O=C(NC[C@H]1OC[C@@H](NC2CCC(F)(F)CC2)[C@@H]1O)C1CCCC1,8.921
10,Cc1ccc(S(=O)(=O)N2CCCC3(CCCN3S(C)(=O)=O)C2)cc1F (centres undefined),98
11,COCCNC(=O)CN1CCCC1c1c(C)nn(C)c1Cl (centres undefined),87.98
12,Cc1ccsc1CNC(=O)CCc1c(C)nc2cc(O)nn2c1C,106.8
13,C[C@]1(O)CN(CCC(N)=O)CC[C@@H]1Oc1cccc(F)c1,109.4
14,CNc1ncc(CN(C)c2nc(C3CCCC3)nc3c2cnn3C)cn1,113.7
15,Cc1cc(C)n(C2CCN(Cc3nc4ccccc4n3C)CC2)n1,188.5
16,CC1=C[C@@H](CN2CCC(CO)CC2)[C@H](C(C)C)C[C@H]1Cc1nnc(C)o1,-9.335
17,Cc1ccc(S(=O)(=O)NC(=O)COc2cccc(C#N)c2)c(C)c1,41.14
18,Cc1ccc2c(c1)[C@@H](CC(=O)N1CCN(C)CC1)CCO2,86.47
19,CCCS(=O)(=O)NCC1CCOc2ccccc2C1 (centres undefined),-3.198
20,O=C(NCC1CC1)[C@@H]1CC[C@@H]2[C@@H](CCN2Cc2ccc(F)c(F)c2)O1.O=C(O)C(F)(F)F,110.1
21,COCCN1CCN(C(=O)NC2CC2)Cc2ccc(C)nc21.O=C(O)C(F)(F)F,-6.778
22,Cc1noc(CNC(=O)NCCOc2ccc(Cl)cc2)n1,-1.273
23,Cc1n[nH]cc1CNC1CCN(c2cccc(C(F)(F)F)c2)CC1,-2.63
24,CSc1ccc(NS(=O)(=O)c2cnn(C)c2)cn1,-3.394

row,SMILES,Percent Effect [%]
1,CCc1noc(CN(C)Cc2ccc(N3CCCCC3)cc2)n1,6.491
2,Cc1nc(C)c(CC(=O)N2C[C@H]3CC[C@@H]2CN(C(=O)N(C)C)C3)c(=O)[nH]1,-5.688
3,Cc1nn2cccnc2c1C(=O)NCc1ccnc(OCC2CC2)c1,2.843
4,Cc1noc(C)c1C(=O)NCc1cc[nH]n1,-8.617
5,CCc1nc(C2CCCN(C(=O)c3cccc(Cl)c3)C2)no1 (centres undefined),126.3
6,CCn1c(C)nnc1SCCNc1nc(C)nc2c1cnn2C,-4.457
7,CN1CCC(c2cccc(Cc3ccc(C(F)(F)F)cc3)n2)CC1,90.57
8,CC(C)n1c(=O)c2ccccc2n(CCCN(C)C)c1=O.Cl,74.16
9,Cc1noc(CN2CCCC(Cn3nc(C)nc3C)C2)n1 (centres undefined),104.9
10,CCN(CC)C(=O)c1nc2c(s1)CCN(C(=O)CCC(=O)OC)CC2,-10.26
11,COC(=O)c1cccc(S(=O)(=O)Nc2ccc(F)c(C(N)=O)c2)c1,-1.482
12,Cc1cccc(OC2CCN(c3ccc(C#N)cn3)CC2)n1,-50.95
13,CC(C(=O)N1CCN(C(=O)c2ccc(F)cc2F)CC1)n1ccnc1 (centres undefined),-6.751
14,COCCN1C[C@@H]2CN(Cc3ccsc3)CCC[C@]2(C(=O)O)C1.O=C(O)C(F)(F)F.O=C(O)C(F)(F)F,4.755
15,Cc1cc(=O)n(C)cc1NC(=O)CC1CCC1,-11.35
16,CCN1CCCC(c2c(-c3ccccc3)ncn2CCc2c[nH]cn2)C1 (centres undefined),-19.27
17,COc1cc(C(=O)N(C)C)ccc1NC(=O)c1ccsc1,-14.53
18,O=C(NC1CC1)c1cc2c(s1)CCN2C(=O)C1CC1,91.55
19,Cc1cccc(CN2CC[C@@H]3[C@@H](CO[C@H]3CNc3ncccn3)C2)n1.O=C(O)C(F)(F)F.O=C(O)C(F)(F)F.O=C(O)C(F)(F)F,100.3
20,Cc1nc2ccccn2c1CN1C[C@@H](CN(C)C)[C@@H](CO)C1,-2.196
21,O=C(Nc1ccccc1Oc1cccc(F)c1)NC1CCS(=O)(=O)C1 (centres undefined),9.337
22,Cc1cc2c(=O)n3c(nc2s1)CCN(Cc1cnn(C)c1C)CC3.Cl,-7.845
23,CNC(=O)c1cccc(NC(=O)c2ccnc(N(C)C)c2)c1C,-1.756
24,CCN(CCn1cccn1)C(=O)CN1C(=O)OC[C@@H]1C(C)C,-18.11

row,SMILES,Percent Effect [%]
1,CCOC1CCCN(C(=O)c2sccc2-n2cnnn2)C1 (centres undefined),-3.669
2,Cc1ccc(CN2CC[C@@H]3OCCN(S(C)(=O)=O)[C@H]3CC2)s1.O=C(O)C(F)(F)F,114.1
3,CC(c1ccco1)n1cc(-c2cc(CN3CCCC3)cs2)nn1 (centres undefined),21.85
4,CC(C)(C)n1cc(CNC2CCN(C(=O)c3ccncc3)CC2)cn1,-2.234
5,C[C@H](c1ccc(F)cc1)n1c(C2CCN(C)CC2)n[nH]c1=O,-149.6
6,O=C(c1ccsc1)N1CCC2(CC1)CCN(S(=O)(=O)C1CC1)CC2,99.84
7,CC(=O)Nc1ncc(S(=O)(=O)N2CCCC(C)C2)s1 (centres undefined),-1.419
8,O=C(c1cccs1)N1CCOCC2(C1)CN(c1ccccc1)C(=O)CO2 (centres undefined),85.77
9,CCn1cc(NC(=O)c2cccc(CN3C[C@@H](C)O[C@@H](C)C3)c2)nn1,90.95
10,O=C(NC[C@H]1OC[C@@H](NC2CCOCC2)[C@@H]1O)c1cccs1,-3.226
11,Cc1cc(CSc2nc(=O)ccn2C(C)C)no1,-4.933
12,CS(=O)(=O)N1C[C@@H]2CC[C@H](C1)N(C(=O)Cn1nc3ccccc3n1)C2,3.871
13,Cc1ccsc1CN(C)Cc1ncccc1C(=O)O,8.285
14,CCC(C)(N)c1nc(C(C)C)cc(=O)[nH]1.Cl (centres undefined),-2.59
15,Cc1csc(CNc2cnn(CC(F)(F)F)c2)n1,0.5328
16,CC(C)c1nc(CN(C)S(=O)(=O)c2cccs2)cs1,0.03171
17,O=C(N1CCOCC1)N1CCC(Nc2ccncn2)CC1,6.366
18,Cc1ccc(NC(C)C(=O)NCc2cccs2)cc1C (centres undefined),-16.27
19,Cc1cc(CS(=O)(=O)NC2CCCc3ccccc32)on1 (centres undefined),-2.074
20,NC(=O)CSCC(=O)N1CCc2cc(Cl)cc(Cl)c2C1,-10.26
21,COC(=O)c1cc(NCC(=O)NC(N)=O)cc(C(F)(F)F)c1,4.503
22,CC(C)C(=O)NC1CCCN(C(=O)c2ccc(O)c(Cl)c2)C1 (centres undefined),88.73
23,Cc1ccc(-c2nc(CN3CCOC(Cn4cncn4)C3)cs2)o1 (centres undefined),11.16
24,Cc1nc(NC(=O)CN2C(=O)c3ccccc3NC2C(C)C)sc1C (centres undefined),126.1

row,SMILES,Percent Effect [%]
1,CCCNC(=O)CN1CCC(NCc2c(C)nn(C)c2OC)CC1,-12.27
2,CCC(=O)Nc1ccc2c(ccn2CCOC)c1,8.893
3,CN(C)[C@H]1CN(C(=O)c2ccc3sc4c(c3c2)CCNC4=O)C[C@@H]1O,13.68
4,CCN(CC(=O)NC(C)C)C(=O)c1csc(Cc2ccccc2)n1,-19.99
5,COCCn1ccnc1CN(Cc1ccccn1)CC(C)C,-12.4
6,CCS(=O)(=O)N1CCC(Nc2c(F)cc(C#N)cc2F)CC1,12.27
7,Cc1cc(CN2CCCC2c2c(C)nn(C)c2Cl)no1 (centres undefined),7.779
8,CC(NCc1cccnc1)c1ccc(OCC(=O)NC2CC2)cc1 (centres undefined),-5.583
9,CNC(=O)CC1CCN(C(=O)NCc2coc3ccccc23)CC1,-8.978
10,Cc1cc(NCc2csc(-c3ccco3)n2)ccc1C(N)=O,-17.43
11,Cc1nnc(N2C[C@H](C(=O)NCc3ccco3)[C@@H]3CCO[C@@H]3C2)s1,0.8381
12,CC(C)CN1CCCC1c1ccc(C(=O)Nc2cc[nH]n2)s1 (centres undefined),6.388
13,CCSc1ccc(NC(=O)N2CCCC2c2ccncc2)cn1 (centres undefined),-0.7424
14,Cc1nc(CN2CCc3cncnc3C2)oc1C,-4.156
15,O=C(O)C(F)(F)F.O=C(c1ccccn1)N1CCOC2(COCCN(Cc3cc[nH]n3)C2)C1 (centres undefined),-2.383
16,Cl.c1nc(N2CCOCC2)ncc1-c1cncn1CCCN1CCCCC1,140.4
17,COc1ccc(CNC2CCc3ncnn3C2)cc1OCC1CC1 (centres undefined),83.43
18,Cc1nnc(SC2CCN(c3sccc3C#N)C2=O)[nH]1 (centres undefined),106.7
19,Cl.NCC1CCC(c2c(C(=O)NCCO)sc3ccccc23)CC1 (centres undefined),105.7
20,O=C(O)C(F)(F)F.O=C([C@H]1CN(Cc2ccc(F)cc2)C[C@H]2OCC[C@@H]12)N1CCCO1,1.984
21,CNS(=O)(=O)CC1CCCN1C(=O)c1ccc(C)c(C)c1 (centres undefined),1.148
22,OCCN(Cc1cccnc1)c1cnc2ccccc2n1,-10.33
